The supplement of paper PMC6555819

Legend:
Assay in all cases: PBM binding z-score (relative to random genomic background probes); higher = stronger binding; sequences stand for … in GC…GCGATTGACAGCGTAGAATGAAGG
[1] = tested on: FXR:RXRa (NR concentration 270 nM, RXRa partner concentration 90 nM)
How it was run: (§1)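 Ligand-free nuclear receptor dimers were bound for 1 h to custom Agilent 4×180K protein-binding microarrays. Detection used antibodies against each partner (one per run). Binding z-scores rest on regression-normalized fluorescence, with random background probes as the reference.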

[2] = tested on: LXRa:RXRa (NR concentration 270 nM, RXRa partner concentration 90 nM)
How it was run: as §1

[3] = tested on: LXRa homodimer (NR concentration 270 nM)
How it was run: as §1

[4] = tested on: LXRb:RXRa (NR concentration 270 nM, RXRa partner concentration 90 nM)
How it was run: as §1

[5] = tested on: LXRb homodimer (NR concentration 270 nM)
How it was run: as §1

[6] = tested on: PPARa:RXRa (NR concentration 270 nM, RXRa partner concentration 90 nM)
How it was run: as §1

[7] = tested on: PPARg:RXRa (NR concentration 180 nM, RXRa partner concentration 90 nM)
How it was run: as §1

[8] = tested on: PPARg:RXRa 270nM:90nM, anti-RXR (NR concentration 270 nM, RXRa partner concentration 90 nM)
How it was run: as §1

[9] = tested on: PPARg:RXRa 30nM:10nM, anti-RXR (NR concentration 30 nM, RXRa partner concentration 10 nM)
How it was run: as §1

[10] = tested on: PPARg:RXRa 90nM:30nM, anti-RXR (NR concentration 90 nM, RXRa partner concentration 30 nM)
How it was run: as §1

[11] = tested on: PPARg:RXRa DBDmut IVT, anti-RXR (DBD mutation: RXRa K156A/R161A, NR concentration 270 nM, RXRa partner concentration 90 nM)
How it was run: as §1

[12] = tested on: PPARg:RXRa IVT, anti-PPARg (NR concentration 270 nM, RXRa partner concentration 90 nM)
How it was run: as §1

[13] = tested on: PPARg DBDmut:RXRa IVT, anti-PPARg (DBD mutation: PPARg1 K132A/R137A, NR concentration 270 nM, RXRa partner concentration 90 nM)
How it was run: as §1

[14] = tested on: PPARg DBDmut IVT, anti-PPARg (DBD mutation: PPARg1 K132A/R137A, NR concentration 270 nM)
How it was run: as §1

[15] = tested on: PPARg homodimer (NR concentration 180 nM)
How it was run: as §1

[16] = tested on: PXR:RXRa (NR concentration 270 nM, RXRa partner concentration 90 nM)
How it was run: as §1

[17] = tested on: PXR homodimer (NR concentration 270 nM)
How it was run: as §1

[18] = tested on: RARa:RXR (NR concentration 270 nM, RXRa partner concentration 90 nM)
How it was run: as §1

[19] = tested on: RARa homodimer (NR concentration 270 nM)
How it was run: as §1

[20] = tested on: RARb:RXRa (NR concentration 270 nM, RXRa partner concentration 90 nM)
How it was run: as §1

Sequence | PBM binding z-score [1] | PBM binding z-score [2] | PBM binding z-score [3] | PBM binding z-score [4] | PBM binding z-score [5] | PBM binding z-score [6] | PBM binding z-score [7] | PBM binding z-score [8] | PBM binding z-score [9] | PBM binding z-score [10] | PBM binding z-score [11] | PBM binding z-score [12] | PBM binding z-score [13] | PBM binding z-score [14] | PBM binding z-score [15] | PBM binding z-score [16] | PBM binding z-score [17] | PBM binding z-score [18] | PBM binding z-score [19] | PBM binding z-score [20]
CCTTACGGGTCACGAAGTTATAGCACGACGAGCG | 6.04 | 3.71 | -0.266 | 3.39 | -0.139 | 5.75 | 6.25 | 5.64 | 2.5 | 4.43 | 3.76 | 4.76 | 0.631 | -0.0727 | 1.89 | 3.31 | -0.0842 | 3.86 | 0.765 | 4.51
CCGAGTACGTTATGGGGCATTCAGGCAACGGTGA | -0.345 | -0.442 | -0.712 | -0.213 | -0.602 | -0.079 | 0.408 | -0.152 | -0.465 | -0.83 | 0.389 | 0.0516 | -0.885 | -0.78 | -0.751 | -0.602 | -0.398 | -0.541 | -0.162 | 0.16
GCTAGTTGGTCAGGAAAAGGTCACACACCGGTCG | 3.35 | 3.85 | 3.43 | 3.75 | 0.375 | 4.05 | 2.57 | 3.82 | 1.41 | 3.07 | 0.896 | 2.59 | -0.101 | 0.0698 | 5.18 | 4.97 | 1.13 | 5.97 | 3.68 | 4.17
GCTATTAGTTTAAAGGGCAACCGAATGATTCTCG | 0.917 | 1.13 | 0.643 | 1.42 | 0.922 | 2.44 | 2.98 | 4.5 | 2.59 | 4.67 | 1.27 | 1.31 | 0.587 | 0.575 | 1.43 | 1.09 | 0.349 | 1.28 | 0.262 | 2.09
ATACCAAGGTGATCGTGCGGTCGTTGATACTAAC | 0.823 | 0.293 | 0.286 | -0.0591 | -0.308 | 0.0191 | 0.122 | 0.0521 | -0.564 | -0.232 | 0.367 | 0.959 | -0.0975 | -0.386 | -0.0029 | 0.16 | 0.0689 | -0.0765 | 0.173 | 0.748
TCCCGGAGGACACGAAGGTCAGAGCTTTCCAGAG | 1.21 | 1.09 | 0.214 | 0.838 | -1.26 | 1.81 | 0.359 | 1.33 | 1.5 | 1.41 | 0.961 | 0.734 | -0.541 | -1.41 | 1.3 | 1.73 | 0.166 | 1.95 | -0.433 | 3.44
